High-throughput results deposited in PubChem BioAssay by National Center for Advancing Translational Sciences (NCATS).
HP1b chromo inh = inhibitors of HP1-beta chromodomain binding to methylated histone tails | P83916 | AlphaScreen HP1-beta / biotin-H3K9me3 peptide binding | 390,000 tested, 0.56% active | Potency, µM (series often up to 114 µM), actives largely listed as inhibitors; also: nearly all actives have a fitted effect of over 70% in size
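AlphaScreen: HP1-beta (50 nM) preformed 30 min with biotin-H3(1-18)K9me3 peptide (50 nM) in PBS pH 7.4, 0.01% Tween-20. Compound added for 30 min at RT, then streptavidin donor/nickel chelate acceptor beads (10 ug/mL) for 30 min.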
BAZ2B block = BAZ2B (human) inhibition; AlphaScreen BAZ2B-H3K14Ac peptide displacement; Potency, µM (titrated, usually from 114 µM), usual class: inhibitors; 360,000 tested, 4.4% active; AID 504333; also: nearly all actives have a fitted effect of over 60% in size
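AlphaScreen luminescence quantifies BAZ2B engagement of H3K14Ac peptide; the protein and biotinylated peptide are both at 50 nM final, buffer PBS pH 7.4 with 0.01% Tween-20, all steps at room temperature.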
GLS inhibitor = blocks human kidney-isoform glutaminase activity. O94925. Potency, µM (highest dose often 45.5 µM), usual class: inhibitors. 410,000 tested, 0.21% active. GLS enzymatic activity, qHTS titration
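hKGA; 45 mM KH2PO4 pH 8.2 + 0.02% Tween-20; cpd via pin tool; 1 mM Gln soln; GluOx/HRP/Amplex Red; RT 30 min; fluor. t0 & final.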
JMJD2A Tudor = blocks the human JMJD2A Tudor domain; 390,000 tested, 4.4% active; Potency, µM (top dose mostly 114 µM), usual class: inhibitors; AlphaScreen JMJD2A-Tudor / H3K4me3 peptide binding; O75164; also: nearly all actives have a fitted effect of over 50% in size
G9a block = blocks human histone lysine methyltransferase G9a; Q96KQ7; Potency, µM (doses to about 102 µM), actives largely listed as inhibitors; G9a H3K9 monomethylation, AlphaScreen, 2 h; 350,000 tested, 8.8% active; also: nearly all actives have a fitted effect of over 75% in size
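Readings reflect AlphaScreen signal from monomethyl-H3K9 antibody detection. HMT at 20 nM; substrate b-H3K9 500 nM; cofactor SAM 20 uM; 2 h RT reaction; compounds tested as titrations in qHTS with 15 min preincubation.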
Numbers stand for hits; n = inactive; u = inconclusive; x = no result shown; [ ] = remark or other dose. A selection: hits, their analogues and other compounds. The true share with any hit is near 10%. Calls follow the shape of the dose curve; as a rule, active = well fitted curve in the direction sought with a large enough effect; inconclusive = small, poorly fitted or top-dose-only effect, or another doubt; inactive = no such curve, though single readings can be large; an effect the other way counts as inactive or inconclusive.

SMILES | HP1b chromo inh | BAZ2B block | GLS inhibitor | JMJD2A Tudor | G9a block
C#CCOCCOCCOCCNc1nc(N2CCN(C(=O)Cn3cc(CCCN=C(N)N)nn3)CC2)nc(N2CCN(C(=O)[C@H]([C@@H](C)CC)n3cc(CCCN=C(N)N)nn3)CC2)n1 | x | u | x | x | 22.4µM
CNC(=O)c1nc(C)n(-c2ccc(Cl)cc2Cl)n1 | n | n | u | 10µM | n
CC(C)C1C(=O)N(Cc2cn(CC3CCCCC3)nn2)CCS(=O)(=O)N1Cc1ccc(-c2ccc(Cl)cc2)cc1 (configuration not stated) | x | x | n | x | x
CCC(=O)c1ccc(OCC(=O)OCC(=O)NC2CCCC2)cc1 | n | n | n | n | n
CCN1/C(=C/C=C/c2oc3ccc(-c4ccccc4)cc3[n+]2CC)Oc2ccc(-c3ccccc3)cc21 | n | 28µM | n | u | x
Cc1ccc(-c2noc(-c3ccccc3NC(=O)C3CC(=O)N(c4cccc(C)c4)C3)n2)cc1 (configuration not stated) | n | n | n | n | n
C=C(C)Cn1c(=S)[nH]c2ccccc2c1=O | n | n | n | n | n
CCCc1cc(C(=O)NNC(=S)NC(C)c2ccccc2)cs1 (configuration not stated) | n | n | n | n | 50µM
COc1ccc(CNC(=O)C(c2ccc(C)o2)N(C(=O)c2csnn2)c2ccc(C(C)C)cc2)cc1 (configuration not stated) | n | n | n | n | u
Cc1cc(C)c2c(N=NN3CCOCC3)[nH]nc2n1 | n | n | n | n | 8.9µM
CC(=O)Nc1ccc(C2NC(=S)N(c3ccccc3C(F)(F)F)C(C)=C2C(=O)N2CCOCC2)cc1 (configuration not stated) | n | n | n | n | n
Cc1ccc(NC(=O)CSc2nnc(-c3cccnc3)s2)cc1 | n | n | n | n | 79µM
Cc1ccccc1OCc1nc(C#N)c(N2CCCC2)o1 | n | 45µM | n | n | 28µM
COC(=O)c1ccccc1S(=O)(=O)N1CCC(C(=O)OCC(=O)c2ccccc2OC)CC1 | n | n | n | n | 39.8µM
O=C(NCc1cccnc1)c1ccccc1NS(=O)(=O)c1ccccc1 | n | n | n | n | n
CCCC(=O)Nc1ccc(Cl)c(NC(=S)NC(=O)c2ccco2)c1 | n | n | n | n | 50µM
Cc1ccccc1-c1noc(CCC(=O)NCC2CCCO2)n1 (configuration not stated) | n | n | n | n | 13µM
O=C(NC(=S)NCCOCc1ccc(Cl)cc1)c1cccnc1 | n | n | n | n | n
O=C(CS(=O)(=O)c1ccccc1)Nc1ccc(Cl)cn1 | n | n | n | n | n
S=c1[nH]nc(-c2cccnc2)n1/N=C/C=C/c1ccccc1 | n | n | u | 7.1µM | 1.8µM
Cc1ccc2[nH]c(C(=O)Nc3ccc(F)cc3)cc2c1 | n | n | n | n | n[0.501 µM]
COc1ccccc1OCC(=O)NNc1c2ccccc2nc2ccccc12 | n | u | n | u | 35µM
O=C(COC(=O)c1ccc([N+](=O)[O-])cc1Cl)NCc1ccco1 | n | n | n | n | n[12.7 µM]
O=C1Nc2cc(S(=O)(=O)N3CCCC3)ccc2N2CCCC12 (configuration not stated) | n | u | n | n | 22µM
Cc1cccc(C)c1NC(=O)Nc1nnc([C@@H]2C[C@H](O)[C@@H](CO)O2)s1 | x | x | n | x | x
SMILES | HP1b chromo inh | BAZ2B block | GLS inhibitor | JMJD2A Tudor | G9a block
O=C(O)c1ccccc1C(=O)N1N=C2/C(=C/c3cccc([N+](=O)[O-])c3)CCCC2C1c1cccc([N+](=O)[O-])c1 (configuration not stated) | n | 45µM | n | u | 50µM
CC(C)CC1C(=O)N(Cc2cn(CC3CCCCC3)nn2)CCS(=O)(=O)N1Cc1ccc(-c2ccc(F)nc2)cc1 (configuration not stated) | x | x | n | x | x
COc1ccc(-c2sc3cc4c(cc3c2C#CC2(N)CCCCC2)OCO4)cc1 | n | 10µM | n | 25.1µM | n[0.501 µM]
O=C(COc1ccc(Cl)cc1)NNC(=O)C(=O)N1CCCCC1 | n | u | n | n | n[0.501 µM]
Cc1cc(C)c(S(=O)(=O)c2ccc(Cl)cc2)c(=O)[nH]1 | n | n | n | n | n
O=C1COc2ccc(-c3csc(=Nc4ccc(OC(F)F)cc4)n3CC3CCCO3)cc2N1 (configuration not stated) | n | u | n | u | n[0.501 µM]
